Laboratory results published in PubChem BioAssay (EPA / NIEHS).
Activity calls are given as the source filed them. How the source made its calls: active means hit-call score of the fitted dose curve at least 0.9, where 1 is the maximum; inactive means score below 0.9.

Assays:
[1] = read-out: Interleukin-1 alpha (IL1a), IL1A (gene 3552); test: BSK_KF3CT_IL1a: BioMAP Diversity Plus: KF3CT Assay for Interleukin-1 alpha (IL1a) Biomarker Activity (AID 2283070); details: primary human keratinocytes with fibroblasts; actives raise or lower the signal
Summary of the method: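 Readout is IL-1a level by ELISA, compared bidirectionally with DMSO as baseline. Cells: human keratinocytes co-cultured with foreskin fibroblasts, harvested 24 h post-dose.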

[2] = read-out: TIMP metallopeptidase inhibitor 2 (TIMP2), TIMP2 (gene 7077); test: BSK_KF3CT_TIMP2: BioMAP Diversity Plus: KF3CT Assay for TIMP metallopeptidase inhibitor 2 (TIMP2) Biomarker Activity (AID 2283071); details: primary human keratinocytes with fibroblasts; actives raise or lower the signal
Summary of the method: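 Chemicals were dosed onto human skin primary co-cultures of keratinocytes and foreskin fibroblasts, and TIMP-2 was measured by ELISA after 24 hours. Activity in either direction was fitted relative to DMSO.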

[3] = read-out: Transforming growth factor beta 1 (TGFb1), TGFB1 (gene 7040); test: BSK_KF3CT_TGFb1: BioMAP Diversity Plus: KF3CT Assay for Transforming growth factor beta 1 (TGFb1) Biomarker Activity (AID 2283072); details: primary human keratinocytes with fibroblasts; actives raise or lower the signal
Summary of the method: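 KF3CT co-culture (keratinocytes + fibroblasts), 24 h exposure → TGF-b1 ELISA → bidirectional fit, DMSO = baseline. Parallel SRB total-protein staining (0.1% SRB, 10% TCA fixation, 560 nm) for cytotoxicity.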

[4] = read-out: C-C motif chemokine 2 (Homo sapiens) (UniProt P13500); test: BSK_KF3CT_MCP1: BioMAP Diversity Plus: KF3CT Assay for Monocyte Chemoattractant Protein 1 (MCP1/CCL2) Biomarker Activity (AID 2283073); details: primary human keratinocytes with fibroblasts; actives raise or lower the signal
Summary of the method: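 Keratinocytes and foreskin fibroblasts were co-cultured, dosed with chemical, and sampled 24 h later. MCP-1 was quantified by ELISA, and the endpoint was analyzed with bidirectional fitting using DMSO as negative control.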

[5] = read-out: Matrix Metallopeptidase 9 (MMP9), MMP9 (gene 4318); test: BSK_KF3CT_MMP9: BioMAP Diversity Plus: KF3CT Assay for Matrix Metallopeptidase 9 (MMP9) Biomarker Activity (AID 2283074); details: primary human keratinocytes with fibroblasts; actives raise or lower the signal;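 on AC50: MMP9 protein level quantified by ELISA in the co-culture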
Summary of the method: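 Values come from bidirectional fitting relative to DMSO of MMP-9 levels, which were measured by ELISA. Measurements were taken 24 h after chemical dosing of a keratinocyte and foreskin fibroblast co-culture.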

[6] = read-out: E-selectin (Homo sapiens) (UniProt P16581); test: BSK_LPS_Eselectin: BioMAP Diversity Plus: LPS Assay for Eselectin Biomarker Activity (AID 2283077); details: primary human HUVEC with PBMC; actives raise or lower the signal
Summary of the method: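 Signal of E-selectin, detected by ELISA, served as the endpoint; cells were umbilical vein endothelium with PBMC, read 24 h after treatment. DMSO defined baseline, and both increases and decreases were fitted.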

[7] = read-out: Interleukin-8 (IL8), CXCL8 (gene 3576); test: BSK_LPS_IL8: BioMAP Diversity Plus: LPS Assay for Interleukin-8 (IL8) Biomarker Activity (AID 2283078); details: primary human HUVEC with PBMC; actives raise or lower the signal
Summary of the method: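 Endothelial cells and PBMC from human donors are co-cultured, treated with chemicals and LPS, then assayed for IL-8 by ELISA after 24 h. Parallel SRB staining (0.1% SRB after 10% TCA fixation, 560 nm) flags cytotoxicity.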

[8] = read-out: Interleukin-1 alpha (IL1a), IL1A (gene 3552); test: BSK_LPS_IL1a: BioMAP Diversity Plus: LPS Assay for Interleukin-1 alpha (IL1a) Biomarker Activity (AID 2283080); details: primary human HUVEC with PBMC; actives raise or lower the signal
Summary of the method: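 Measured: IL-1 alpha via ELISA at 24 h in LPS-activated human umbilical vein endothelium–PBMC co-culture. Baseline: DMSO, bidirectional fitting.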

[9] = read-out: Monocyte Chemoattractant Protein-1 (MCP1), CCL2 (gene 6347); test: BSK_LPS_MCP1: BioMAP Diversity Plus: LPS Assay for Monocyte Chemoattractant Protein-1 (MCP1) Biomarker Activity (AID 2283081); details: primary human HUVEC with PBMC; actives raise or lower the signal;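 on AC50: secreted MCP-1 protein quantified by ELISA in culture supernatant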
Summary of the method: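 LPS-stimulated HUVEC/PBMC co-culture; chemical, 24 h; MCP-1 by ELISA; bidirectional fit vs DMSO; cytotoxicity via SRB (0.1% stain, 10% TCA fix, 560 nm) in parallel wells.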

[10] = BSK_LPS_PGE2: BioMAP Diversity Plus: LPS Assay for Prostaglandin E2 (PGE2) Biomarker Activity (AID 2283082); details: primary human HUVEC with PBMC; actives raise or lower the signal;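 on AC50: secreted prostaglandin E2 measured by ELISA in LPS-stimulated co-culture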
Summary of the method: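 Compounds were added to the LPS co-culture of endothelium and PBMC, and PGE2 was measured by ELISA after 24 h. Responses in either direction were fitted with DMSO as baseline.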

[11] = read-out: Macrophage colony-stimulating factor (MCSF), CSF1 (gene 1435); test: BSK_LPS_MCSF: BioMAP Diversity Plus: LPS Assay for Macrophage colony-stimulating factor (MCSF) Biomarker Activity (AID 2283083); details: primary human HUVEC with PBMC; actives raise or lower the signal
Summary of the method: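 Compound is added to a human vascular primary co-culture of umbilical vein endothelium and blood mononuclear cells. After 24 h, M-CSF is quantified by ELISA. Signal changes are fitted in both directions against DMSO.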

[12] = read-out: Tissue Factor, F3 (gene 2152); test: BSK_LPS_TissueFactor: BioMAP Diversity Plus: LPS Assay for Tissue Factor Biomarker Activity (AID 2283084); details: primary human HUVEC with PBMC; actives raise or lower the signal
Summary of the method: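 In this co-culture system of umbilical vein endothelium with PBMC, stimulated with LPS, cell-surface CD142 is detected by ELISA at 24 h. Endpoint values derive from bidirectional fitting, DMSO serving as baseline.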

[13] = read-out: Tumor necrosis factor (Homo sapiens) (UniProt P01375); test: BSK_LPS_TNFa: BioMAP Diversity Plus: LPS Assay for Tumour Necrosis Factor alpha (TNFa) Biomarker Activity (AID 2283085); details: primary human HUVEC with PBMC; actives raise or lower the signal;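 on AC50: TNFa protein level quantified by ELISA in the co-culture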
Summary of the method: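 Cells (umbilical vein endothelium plus peripheral blood mononuclear cells) were dosed with chemical, incubated 24 h, then TNFa was quantified by ELISA; values derive from bidirectional fitting with DMSO as baseline.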

[14] = read-out: Vascular cell adhesion molecule 1 (VCAM1), VCAM1 (gene 7412); test: BSK_LPS_VCAM1: BioMAP Diversity Plus: LPS Assay for Vascular cell adhesion molecule 1 (VCAM1) Biomarker Activity (AID 2283086); details: primary human HUVEC with PBMC; actives raise or lower the signal
Summary of the method: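 Cells are dosed in an LPS-stimulated endothelial/mononuclear co-culture and, after 24 h, VCAM-1 is quantified by ELISA. Activity in either direction is fitted relative to the DMSO negative control.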

[15] = read-out: CD40, CD40 (gene 958); test: BSK_SAg_CD40: BioMAP Diversity Plus: SAg Assay for CD40 Biomarker Activity (AID 2283088); details: primary human HUVEC with PBMC; actives raise or lower the signal
Summary of the method: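 Fluorescence ELISA read-out of CD40 from umbilical vein endothelium plus peripheral blood mononuclear cells, sampled 24 h after dosing. Values come from bidirectional curve fitting with DMSO as baseline.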

[16] = read-out: CD69, CD69 (gene 969); test: BSK_SAg_CD69: BioMAP Diversity Plus: SAg Assay for CD69 Biomarker Activity (AID 2283089); details: primary human HUVEC with PBMC; actives raise or lower the signal
Summary of the method: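 ELISA, fluorescence read-out: CD69 on human umbilical vein endothelial cell + PBMC co-culture, 24 h post-dosing. Gain or loss of signal fitted bidirectionally against DMSO baseline.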

[17] = BSK_LPS_SRB: Viability Assessment in the BioMAP Diversity Plus: LPS Assay (AID 2283079); details: primary human HUVEC with PBMC;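 further: total protein by sulforhodamine B absorbance as a cytotoxicity measure; measured one day after compound addition; fitted in both directions against DMSO so loss or gain of signal counts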
Summary of the method: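 Overt cytotoxicity was gauged by sulforhodamine B total-protein staining in a primary human vascular endothelial and mononuclear cell co-culture 24 h post-dosing. Activity was fitted in both directions relative to DMSO.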

[18] = read-out: CD38, CD38 (gene 952); test: BSK_SAg_CD38: BioMAP Diversity Plus: SAg Assay for CD38 Biomarker Activity (AID 2283087); details: primary human HUVEC with PBMC; actives raise or lower the signal
Summary of the method: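 CD38 quantified by ELISA (fluorescence) in a superantigen-activated endothelial cell–PBMC co-culture at 24 h post-dose. Activity fitted in both directions relative to DMSO; parallel SRB and Alamar Blue cytotoxicity read-outs.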

[19] = read-out: CD40, CD40 (gene 958); test: BSK_LPS_CD40: BioMAP Diversity Plus: LPS Assay for CD40 Biomarker Activity (AID 2283076); details: primary human HUVEC with PBMC; actives raise or lower the signal
Summary of the method: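 CD40 signal, measured by ELISA, is fitted in both directions relative to DMSO vehicle. The system is an LPS-driven human vascular primary co-culture of endothelial cells and PBMC, sampled 24 h after compound addition.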

Measured: AC50

Sequence of Tumor necrosis factor (Homo sapiens) (P01375 whole entry, looked up): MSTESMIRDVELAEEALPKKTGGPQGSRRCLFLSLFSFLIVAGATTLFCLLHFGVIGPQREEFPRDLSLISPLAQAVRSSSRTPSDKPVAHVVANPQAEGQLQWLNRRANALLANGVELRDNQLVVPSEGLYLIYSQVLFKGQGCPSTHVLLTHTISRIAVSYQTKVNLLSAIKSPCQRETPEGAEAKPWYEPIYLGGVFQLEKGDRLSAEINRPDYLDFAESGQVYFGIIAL
Sequence of E-selectin (Homo sapiens) (P16581 whole entry, looked up): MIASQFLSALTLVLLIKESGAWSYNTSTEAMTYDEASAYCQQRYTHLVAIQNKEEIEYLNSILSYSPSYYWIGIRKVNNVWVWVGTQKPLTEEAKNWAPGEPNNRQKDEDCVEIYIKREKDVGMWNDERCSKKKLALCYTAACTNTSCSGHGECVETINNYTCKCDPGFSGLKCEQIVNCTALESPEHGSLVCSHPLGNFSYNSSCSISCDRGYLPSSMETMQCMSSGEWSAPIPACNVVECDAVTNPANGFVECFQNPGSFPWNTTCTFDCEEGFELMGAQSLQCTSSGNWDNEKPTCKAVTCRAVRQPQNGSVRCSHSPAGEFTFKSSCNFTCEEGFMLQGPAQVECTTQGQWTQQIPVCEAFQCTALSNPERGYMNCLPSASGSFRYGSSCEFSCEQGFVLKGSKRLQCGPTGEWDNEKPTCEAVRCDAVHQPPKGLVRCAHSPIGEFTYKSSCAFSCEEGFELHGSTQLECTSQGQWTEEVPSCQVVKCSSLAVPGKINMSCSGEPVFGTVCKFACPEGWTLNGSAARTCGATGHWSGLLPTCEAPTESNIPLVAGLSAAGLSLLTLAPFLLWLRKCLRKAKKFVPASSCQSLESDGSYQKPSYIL

OCc1c[nH]c2ccccc12
active: [5] 20 µM | [11] 3.97 µM | [15] 20 µM
not listed: [17] | [18] | [19]
inactive: all other assays above

OC(CCl)CCl
not listed: [16] | [19]
inactive: all other assays above

O=C(O)c1cccc(C(=O)O)c1
active: [4] 0.323 µM
not listed: [16] | [18] | [19]
inactive: all other assays above

CCCCCOC(C)=O
active: [13] 10.1 µM
not listed: [19]
inactive: all other assays above

CCN(CC)C(=S)SSC(=S)N(CC)CC
active: [1] 13.4 µM | [2] 12.4 µM | [4] 10.5 µM | [5] 14.2 µM | [19] 30.4 µM | [6] 34.8 µM | [7] 29.7 µM | [9] 29.5 µM | [10] 14.9 µM | [11] 30.3 µM | [12] 27.6 µM | [13] 15.4 µM | [14] 28 µM

Nc1ccn([C@@H]2O[C@H](CO)[C@@H](O)[C@@H]2O)c(=O)n1
not listed: [19]
inactive: all other assays above
